Active and inactive are the calls of the source.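 The calls were made as follows, unless noted: active = compound that reduces growth-factor-driven endothelial tube area in a mixed cell culture, no cutoff stated; inactive = the rest.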
How the values were obtained:
[1] = stimulators of nuclear beta-catenin in C2C12, primary screen, imaging, WNT3A-conditioned medium, mouse C2C12, NPC library (AID 1117326; in the data active = nuclear beta-catenin stimulation mostly above about 4.2%, no sharp cut-off; inactive = mostly below about 10%; also: reference of the scale not given here); details: stronger effect = higher value
[2] = stimulators of insulin release from INS-1E, primary screen, cell-based, 5 mM glucose, NPC library (AID 1117329;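 active = compound raises insulin release from rat beta cells at 5 mM glucose, no numeric limit stated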; also: reference of the scale not given here); details: rat INS-1E insulin secretion, at 10 µM, stronger effect = higher value
[3] = growth inhibition of GSK3B-pretreated HCT116 cells – cell-based, CellTiter-Glo, 0.2 to 20 µM (AID 1117336;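 active = compounds lowering colon cancer cell viability after pretreatment blocking the GSK3B kinase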); details: HCT116 viability after GSK3B inhibitor, at 20 µM, stronger effect = higher value
[4] = inhibition of endothelial tube formation, primary screen, imaging, VEGF stimulated, CD31 staining, tube area, NPC library (AID 1117340); details: VEGF-stimulated ADSC/ECFC co-culture, at 10 µM, stronger effect = higher value
[5] = glucagon-like peptide 1 release enhancers, primary assay, NCI-H716 cell line, NPC library (AID 1117341;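 active = compound raises GLP1 secretion from the human gut endocrine cells, with no numeric limit stated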; also: reference of the scale not given here); details: NCI-H716 cells, at 10 µM, stronger effect = higher value
[6] = HCT116 colon cancer cell growth inhibition, primary screen, CellTiter-Glo luminescence, NPC library (AID 1117342;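 active = compounds that lower survival of HCT116 colon cancer cells in the luminescence readout, no numeric limit stated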); details: at 20 µM (top of the series)
[7] = CellTiter-Glo luminescent readout of SW480 viability loss, NPC library primary (AID 1117343;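 active = compounds that lower viability of the colon cancer cells in the luminescence readout, with no numeric limit stated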); details: CellTiter-Glo luminescence; at 20 µM (top of the series)
[8] = decreased DLD-1 cellular survival, CellTiter-Glo luminescent readout, NPC compound collection, primary HTS (AID 1117346;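 active = compounds that lower survival of DLD-1 colon cancer cells in the luminescence readout, no cutoff given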); details: DLD-1 viability, CellTiter-Glo luminescence; at 20 µM (top of the series)

| SMILES | nuclear beta-catenin stimulation ([1]; at 10 µM) | nuclear beta-catenin stimulation ([1]; stimulation, at 2 µM) | insulin secretion stimulation [2] | viability decrease [3] | tube area decrease [4] | GLP1 secretion stimulation [5] | inhibition of viability [6] | viability decrease (inhibition) [7] | viability decrease (inhibition) [8] |
| --- | --- | --- | --- | --- | --- | --- | --- | --- | --- |
| N#C/C(=C1\SCC(c2ccccc2Cl)S1)n1ccnc1 (stereo not drawn) | 2% (inactive) | 2.6% | -2.4% (inactive) | 13.1% (inactive) | 21.9% (inactive) | 0.1% (inactive) | 21.7% (inactive) | 85.4% (active) | 35.2% (inactive) |
| O=C(OCc1ccccc1)c1ccc(O)cc1 | 4.1% (inactive) | -0.1% | 0.1% (inactive) | -24.5% (inactive) | -8.2% (inactive) | 0.1% (inactive) | 16.1% (inactive) | 12.9% (inactive) | 14.4% (inactive) |
| O=C(O)Cc1ccc2c(c1)C(=O)c1ccccc1CO2 | 0.5% (inactive) | 0.6% | 0.2% (inactive) | -4.5% (inactive) | -16.2% (inactive) | 1.7% (inactive) | -7.1% (inactive) | -5.2% (inactive) | -10.1% (inactive) |
| CC(C(=O)O)c1ccc(/C=C2\CCCCC2=O)cc1 (stereo not drawn) | 0% (inactive) | -1.5% | 0% (inactive) | 5.4% (inactive) | 0.5% (inactive) | 2.1% (inactive) | -19.6% (inactive) | 25.5% (inactive) | -23.7% (inactive) |
| CN[C@@H]1[C@H](O)[C@H](O[C@@H]2[C@H](O)[C@@H](O[C@H]3O[C@H]([C@@H](C)NC)CC[C@H]3N)[C@@H](N)C[C@H]2N)OC[C@]1(C)O | -0.1% (inactive) | -0.4% | 1.1% (inactive) | 7.9% (inactive) | 0.9% (inactive) | 2.8% (inactive) | 6.73% (inactive) | 29.9% (inactive) | -5.6% (inactive) |
| O=S(=O)(O)c1ccc(O)cc1 | 0.1% (inactive) | 2% | -2.6% (inactive) | -3.65% (inactive) | 5.3% (inactive) | -0.7% (inactive) | -4% (inactive) | 11.5% (inactive) | -5.95% (inactive) |
| C/C(=N\O)c1ccc(OCC(=O)N2CCCCC2)cc1 | 0.1% (inactive) | -1.1% | 3.05% (inactive) | 17.3% (inactive) | -6.2% (inactive) | 0.1% (inactive) | 13.8% (inactive) | -2.5% (inactive) | -0.4% (inactive) |
| CCC(C(=O)OCCN1CCOC(c2ccccc2)C1C)c1ccccc1 (stereo not drawn) | 1% (inactive) | 1.6% | 1.7% (inactive) | -40.8% (inactive) | 3.7% (inactive) | 5.9% (inactive) | 15.8% (inactive) | -0.4% (inactive) | 22.2% (inactive) |
| CCCc1ccc(OCC(=O)N2CCN(C(=O)COc3ccc(CCC)cc3OC)CC2)c(OC)c1 | 0.8% (inactive) | 2.5% | 2.6% (inactive) | -50.5% (inactive) | 43.5% (active) | 10.9% (inactive) | 48.2% (inactive) | 97.2% (active) | 101% (active) |
| N[C@@H](CSCCCO)C(=O)O | -1.1% (inactive) | 1.4% | -0.6% (inactive) | -4.55% (inactive) | 1.7% (inactive) | -0.3% (inactive) | -17.6% (inactive) | 17.3% (inactive) | -1.1% (inactive) |
| C[C@@H](O)[C@H](N)C(=O)O | 0.7% (inactive) | 0.7% | -1.9% (inactive) | -7.25% (inactive) | -11.2% (inactive) | 1.6% (inactive) | -31.1% (inactive) | 13.3% (inactive) | 12.6% (inactive) |
| OCC(O)CS (stereo not drawn) | -0.5% (inactive) | 0.8% | 0.7% (inactive) | -84.2% (inactive) | 27.8% (inactive) | 0.4% (inactive) | 6.77% (inactive) | -24% (inactive) | -8.2% (inactive) |
| O=C(O)c1cn(C2CC2)c2cc(Cl)c(F)cc2c1=O | 0% (inactive) | -1.8% | 2.05% (inactive) | 55.5% (active) | -14.6% (inactive) | -3.9% (inactive) | 42.5% (inactive) | -3.8% (inactive) | -3.8% (inactive) |
| NC(=O)CC[C@@H]1NC(=O)[C@H](Cc2ccccc2)NC(=O)[C@H](Cc2ccc(O)cc2)NC(=O)CCSSC[C@@H](C(=O)N2CCC[C@H]2C(=O)N[C@@H](CCCN=C(N)N)C(=O)NCC(N)=O)NC(=O)[C@H](CC(N)=O)NC1=O | -0.6% (inactive) | -1.2% | 0.8% (inactive) | 8.4% (inactive) | 3.9% (inactive) | 2.4% (inactive) | 1% (inactive) | 1.3% (inactive) | -0.2% (inactive) |
| O=C(O)Cc1csc(-c2ccc(Cl)cc2)n1 | -0.7% (inactive) | -0.2% | 0.4% (inactive) | -4.4% (inactive) | 0.8% (inactive) | -2.9% (inactive) | -9.9% (inactive) | -3.2% (inactive) | -11% (inactive) |
| CCCCCCCCCCCCCCCCN | 1.3% (inactive) | 1.3% | -2.4% (inactive) | 5% (inactive) | 6.5% (inactive) | 0.9% (inactive) | 5.9% (inactive) | 4.5% (inactive) | -6.6% (inactive) |

| SMILES | nuclear beta-catenin stimulation ([1]; at 10 µM) | nuclear beta-catenin stimulation ([1]; stimulation, at 2 µM) | insulin secretion stimulation [2] | viability decrease [3] | tube area decrease [4] | GLP1 secretion stimulation [5] | inhibition of viability [6] | viability decrease (inhibition) [7] | viability decrease (inhibition) [8] |
| --- | --- | --- | --- | --- | --- | --- | --- | --- | --- |
| CCC(=C(CC)c1ccc(OP(=O)(O)O)cc1)c1ccc(OP(=O)(O)O)cc1 | -1.3% (inactive) | 1.7% | -1.8% (inactive) | -26.4% (inactive) | 3.7% (inactive) | -1.8% (inactive) | -0.4% (inactive) | -2.6% (inactive) | 10.2% (inactive) |
| CC(C)(C)c1nnc(NS(=O)(=O)c2ccccc2)s1 | 0.7% (inactive) | 1.5% | 33.5% (active) | -0.1% (inactive) | 17.7% (inactive) | -0.5% (inactive) | -5.8% (inactive) | -1.2% (inactive) | -7% (inactive) |
| CCCCCCCCCCCCCC[N+](C)(C)Cc1ccccc1 | 55% (active) | -0.7% | 3.5% (inactive) | 99.5% (active) | 109% (active) | -0.6% (inactive) | 99.2% (active) | 101% (active) | 102% (active) |
| O=C(CN1CCNCC1)NC1CCCCC1 | -0.7% (inactive) | 0.3% | 5% (inactive) | -3.9% (inactive) | 13.7% (inactive) | 1% (inactive) | 7.2% (inactive) | 16.3% (inactive) | 4.5% (active) |
| COC(=O)Nc1nc2ccc(C(=O)C3CC3)cc2[nH]1 | 41.8% (active) | 54.5% | 1.9% (inactive) | 93.1% (active) | 103% (active) | -0.3% (inactive) | 87.9% (active) | 32.9% (inactive) | 51.6% (active) |
| CC(C)(C)c1cc(C=O)cc(C(C)(C)C)c1O | 2% (inactive) | 4.1% | 1.1% (inactive) | 19.1% (inactive) | 10.5% (inactive) | 0.6% (inactive) | 4.5% (inactive) | -22.1% (inactive) | -10% (inactive) |
| Cc1c(C(=O)NCCO)[n+](=O)c2ccccc2n1[O-] | 5% (inactive) | 3% | -1.6% (inactive) | -6.4% (inactive) | 14% (inactive) | -0.4% (inactive) | 0.3% (inactive) | -17.1% (inactive) | -6.2% (inactive) |
| CCN(CC)CCN | 0.4% (inactive) | -1.7% | 1.7% (inactive) | -6% (inactive) | 5.8% (inactive) | -1% (inactive) | -0.4% (inactive) | 1.2% (inactive) | -10.7% (inactive) |
| O=S(c1cc(Cl)cc(Cl)c1O)c1cc(Cl)cc(Cl)c1O | -0.5% (inactive) | -1.3% | 4.7% (inactive) | 110% (active) | 92.8% (active) | 27.8% (active) | 112% (active) | 126% (active) | 101% (active) |
| OC(C#CCN1CCCC1)(c1ccccc1)c1ccccc1 | 1.6% (inactive) | 0.1% | 4.7% (inactive) | 20.5% (inactive) | 11.1% (inactive) | 5.5% (inactive) | 21.4% (inactive) | 9.7% (inactive) | -4.2% (inactive) |
| CCCC(CCC)(C(=O)OCC)C(=O)OCC | -1.3% (inactive) | -2.9% | 2.1% (inactive) | 11.4% (inactive) | -3.8% (inactive) | 3.5% (inactive) | 12.2% (inactive) | 1.4% (inactive) | -4.9% (inactive) |
| CCCCC(C)(O)CC=C[C@H]1[C@H](O)CC(=O)[C@H]1CCCCCCC(=O)OC (stereo partly drawn) | -0.9% (inactive) | 2.4% | 0.9% (inactive) | -0.5% (inactive) | -9.4% (inactive) | -1.9% (inactive) | -12.9% (inactive) | -17.2% (inactive) | 66.4% (active) |
| CN(C)CCOc1ccccc1Cc1ccccc1 | -1.8% (inactive) | 2.3% | 22% (active) | -14% (inactive) | 4.9% (inactive) | -5.1% (inactive) | 11.4% (inactive) | 34% (inactive) | 0.8% (inactive) |
| C[C@H](N)C(=O)N[C@@H](C)C(=O)NC1[C@H]2CN(c3nc4c(cc3F)c(=O)c(C(=O)O)cn4-c3ccc(F)cc3F)C[C@@H]12 (stereo partly drawn) | 0.2% (inactive) | -2.1% | 3.4% (inactive) | 80.7% (active) | 1.8% (inactive) | 0.7% (inactive) | 27.2% (inactive) | 2.9% (inactive) | -9.3% (inactive) |
| CNC(=O)c1c(I)c(NC(=O)CCCCC(=O)Nc2c(I)c(C(=O)O)c(I)c(C(=O)NC)c2I)c(I)c(C(=O)O)c1I | -0.7% (inactive) | 2.2% | -0.3% (inactive) | -17.5% (inactive) | -0.8% (inactive) | -0.4% (inactive) | 9.4% (inactive) | -3.6% (inactive) | -2.4% (inactive) |
| CC(C)c1cc2c(cc1S(=O)(=O)O)[C@@]1(C)CCC[C@@](C)(C(=O)O)[C@@H]1CC2 | -1% (inactive) | -3.3% | 1.4% (inactive) | 3.3% (inactive) | -20.8% (inactive) | -1.8% (inactive) | 5.2% (inactive) | -5.2% (inactive) | 11.9% (inactive) |
